Experimental data: PubChem BioAssay (NCATS)
Inconclusive results are not listed. A call without a number means that no potency is given here. Active and inactive are the calls of the source. Calls come from the whole dose curve.

test: Validation screen for inhibitors of Lassa infection (AID 463096); details: Lassa virus infection, cell-based; series mostly up to 46.1 µM
Potency is the fitted concentration of half-maximal effect.

Row | SMILES | Potency
1 | Cc1cn[nH]c1 | inactive
2 | CCCN(CCC)CCc1cccc2c1CC(=O)N2 | inactive
3 | NC[C@H](O)c1ccc(O)c(O)c1 | inactive
4 | CC(C)NCC(O)c1ccc(O)c(O)c1 (stereo not drawn) | inactive
5 | COc1cc2c(c(OC)c1OC)-c1ccc(OC)c(=O)cc1[C@@H](NC(C)=O)CC2 | inactive
6 | Cc1cccc(C)c1OCC(C)N (stereo not drawn) | inactive
7 | O=C1c2c(O)ccc(O)c2C(=O)c2c(NCCNCCO)ccc(NCCNCCO)c21 | 282 nM (active)
8 | NS(=O)(=O)c1cc2c(cc1Cl)NC=NS2(=O)=O | inactive
9 | Cc1nc2n(c(=O)c1CCN1CCC(c3noc4cc(F)ccc34)CC1)CCCC2 | inactive
10 | O=c1c(O)c(-c2ccc(O)c(O)c2)oc2cc(O)cc(O)c12 | inactive
11 | O=C1NC(=O)C(c2ccccc2)(c2ccccc2)N1 | inactive
12 | COC(=O)C1=C(C)NC(C)=C(C(=O)OCCN(C)Cc2ccccc2)C1c1cccc([N+](=O)[O-])c1 (stereo not drawn) | inactive
13 | CC(C)NCC(O)COc1ccc(CCOCC2CC2)cc1 (stereo not drawn) | inactive
14 | Oc1ccc(C2CNCCc3c2cc(O)c(O)c3Cl)cc1 (stereo not drawn) | inactive
15 | NC12CC3CC(CC(C3)C1)C2 | inactive
16 | CC(COc1ccccc1)N(CCCl)Cc1ccccc1 (stereo not drawn) | inactive
17 | O=NN(CCCl)C(=O)NCCCl | inactive

Row | SMILES | Potency
18 | Cc1[nH]c(=O)c(C#N)cc1-c1ccncc1 | inactive
19 | CN(C)CCOC(C)(c1ccccc1)c1ccccn1 (stereo not drawn) | inactive
20 | N[C@@H]1CONC1=O | inactive
21 | CCOC(=O)c1ncn2c1CN(C)C(=O)c1cc(F)ccc1-2 | inactive
22 | CC1=NS(=O)(=O)c2cc(Cl)ccc2N1 | inactive
23 | CN1CCN(C2=Nc3ccccc3Oc3ccc(Cl)cc32)CC1 | inactive
24 | CNC1(C)C2CCC(C2)C1(C)C (stereo not drawn) | inactive
25 | COc1cc2nc(N3CCN(C(=O)C4COc5ccccc5O4)CC3)nc(N)c2cc1OC (stereo not drawn) | inactive
26 | CN(C)CC/C=C1\c2ccccc2COc2ccccc21 | inactive
27 | CCC1(c2ccccc2)C(=O)NCNC1=O | inactive
28 | COc1cc2nc(N3CCN(C(=O)C4CCCO4)CC3)nc(N)c2cc1OC (stereo not drawn) | inactive
29 | CC[N+](C)(C)c1cccc(O)c1 | inactive
30 | Nc1nc2c(ncn2COC(CO)CO)c(=O)[nH]1 | inactive
31 | CC12CC3CC(C)(C1)CC(N)(C3)C2 | inactive
32 | CCCC(CCC)C(=O)O | inactive
33 | COc1cc(Cc2cnc(N)nc2N)cc(OC)c1OC | inactive
